The panel holds about 83,000 compounds, 20% with a hit somewhere; the sample as a whole holds those more often.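 Values shown are percent growth following 48 h exposure of cells in 96-well plates to a single concentration of compound; below 10 was considered active.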 A number with no mark means an inactive call. Activity calls are given as the source filed them.

In the first test the test system is OVCAR-4 ovarian. Put plainly: NCI-60 one-dose screen, 48 h (100 = growth as untreated, 0 = no growth, -100 = all killed). The conditions noted are these: 10 µM unless noted.
For `CCSc1nnc(Nc2ccc(C(C)C)cc2)s1`, the growth was 84%.

On to `O=C(Cc1c(F)cccc1Cl)Nc1ccc(S(=O)(=O)Nc2ncccn2)cc1`, for which the growth is 101%.

With `CC1(C)OC2COC3(C(=O)O)OC(C)(C)OC3C2O1` (stereo not drawn), the growth is 116%.

As to `COc1cc(-n2nc(C(=O)Nc3ccc(C(=O)O)cc3)nc2-c2ccccc2)cc(OC)c1OC`, the growth is 110%.

On to `CN1CCN(CCCOc2ccc3nc(Nc4ccc(C(F)(F)F)c(Cl)c4)ccc3c2)CC1`, for which the growth is 41.7%.

For the molecule `COc1ccc(S(=O)(=O)NCCNc2nccc(-c3c(-c4ccccc4)nc4sccn34)n2)cc1`, the growth was 27.8%.

Regarding `O=c1[nH]c(-c2cn(-c3ccc(Cl)cc3)nn2)nc2ccccc12`, the growth is 36%.

`COc1ccc(S(=O)(=O)Nc2cc(/C=C\c3cc(OC)c(OC)c(OC)c3)cc(OC)c2OC)cc1OC`: the growth was 39.7%.

Take `COc1ccc(-c2nc3sccn3c2-c2ccnc(NCCNS(=O)(=O)c3ccc(C(F)(F)F)cc3)n2)cc1`: the growth is 15.9%.

In the case of `CCN(CC)CCSc1c2ccc(Cl)cc2nc2ccc(OC)cc12`, the growth was 81%.

Turning to `COc1ncc(-c2ccc3ncnc(Nc4cccc(Cl)c4)c3c2)cc1NS(=O)(=O)CCN1CCOCC1`, the growth is 33.1%.

`O=c1[nH]c(CN2CCN(c3ccccc3F)CC2)nc2sc3c(c12)CCC3`: the growth is 112%.

Turning to `O=C(Nc1cccc(Cl)c1)c1cc([N+](=O)[O-])ccc1O`, the growth is 46.1%.

As to `Cc1cc(N/C=c2\sc3ncnn3c2=O)no1`, the growth is 106%.

On to `c1ccc2c(c1)Oc1ccccc1C2C1c2ccccc2Oc2ccccc21`, for which the growth is 84%.

On to `CC(C)CCN(CCCNc1c2c(nc3ccccc13)CCCC2)CCC(C)C`, for which the growth was 66.3%.

As to `COc1cc(/C=C/C(=O)c2ccccc2O)ccc1OCCCOc1cc2c(cc1OC)C(=O)N1CCC[C@H]1C=N2`, the growth is -2.17% (active).

On to `O=C1NC(Cc2c[nH]c3ccccc23)C(=O)N1Cc1ccc(Cl)cc1` (stereo not drawn), for which the growth was 96.9%.

As for `COc1ccc(C2CC(c3cccs3)=NN2c2ccc(S(=O)(=O)NC(=O)NCc3cccc(OC)c3)cc2)cc1` (stereo not drawn), the growth was 103%.

As for `CCOC(=O)C1=C(CSC(=S)N(C2CCCCC2)C2CCCCC2)N(C)C(=O)NC1c1ccccc1` (stereo not drawn), the growth was 45%.

Turning to `COc1cccc2nc(Nc3ccc(NC(=O)c4ccc5ncccc5c4)cc3)ccc12`, the growth is 89.7%.

On to `Cc1cc(NC(=O)COC(=O)c2sc3cc(F)ccc3c2Cl)no1`, for which the growth is 105%.

Take `CC/C=C\C[C@H](O)C/C=C1/C(=O)C(Cl)=C[C@@H]1C/C=C\CCCC(=O)O`: the growth was 63.2%.

As to `O=Nc1c(-c2c(O)[nH]c3ccc([N+](=O)[O-])cc23)[nH]c2ccc(O)cc12`, the growth is 19.7%.

For the molecule `O=C(Nc1ccc(F)cc1)c1cc([N+](=O)[O-])ccc1O`, the growth is 70.5%.

With `Cc1ccc(S(=O)(=O)OCC(=O)Nc2ccc(C(=O)O)c(O)c2)cc1`, the growth is 86.9%.

On to `Cc1cc(C)c(NC(=O)c2sc3nc4c(cc3c2N)CN(Cc2ccccc2)CC4)c(C)c1`, for which the growth was 31.6%.

In the case of `COc1ccc(-c2nnc(COc3ccc(NS(=O)(=O)c4ccc(OC)cc4)cc3F)o2)cc1`, the growth was 57.3%.

Turning to `Cc1ccc2nc(-c3c(CCCO)noc3N)[nH]c(=O)c2c1`, the growth is 97.4%.

In the case of `O=[N+]([O-])c1ccc(S(=O)(=O)N2CCN(c3ccnc4cc(Cl)ccc34)CC2)c([N+](=O)[O-])c1`, the growth is 95.3%.

As to `CCN(Cc1ccc(CN(CC)C(=O)C(Cl)(Cl)Cl)cc1)C(=O)C(Cl)(Cl)Cl`, the growth is 74.7%.

On to `COc1ccc(Cn2cc(COc3cc(/C=C/C(=O)c4cc(OC)c(OC)c(OC)c4)ccc3OC)nn2)cc1`, for which the growth is 51%.

As for `N#CC1=C(N)n2nc(-c3ccncc3)nc2NC1c1cccc2ccccc12` (stereo not drawn), the growth is 80.4%.

For the molecule `COc1ccc(/C=C/C(=O)c2ccc(B(O)O)cc2)cc1O`, the growth is 114%.

In the case of `Nc1nc(-c2ccccc2)cs1`, the growth was 102%.

Regarding `NS(=O)(=O)c1ccc(NCC(=O)Nc2ccc(-c3nc4ccccc4s3)cc2)cc1`, the growth was 67.2%.

In the case of `COc1cc(Br)c(OC)cc1Br`, the growth is 102%.

Consider `COc1cc(NS(C)(=O)=O)ccc1Nc1c2ccc([N+](=O)[O-])cc2nc2c(C)cccc12`, for which the growth is 49.1%.

For `O=C(Nc1ccc(I)cc1)c1cccc([N+](=O)[O-])c1O`, the growth was 19.1%.

The test system of a further test is SK-OV-3 ovarian. The description is as above. To be noted: 10 µM unless noted.
Turning to `CCSc1nnc(Nc2ccc(C(C)C)cc2)s1`, the growth is 104%.

With `O=C(Cc1c(F)cccc1Cl)Nc1ccc(S(=O)(=O)Nc2ncccn2)cc1`, the growth was 102%.

For `CC1(C)OC2COC3(C(=O)O)OC(C)(C)OC3C2O1` (stereo not drawn), the growth was 103%.

With `COc1cc(-n2nc(C(=O)Nc3ccc(C(=O)O)cc3)nc2-c2ccccc2)cc(OC)c1OC`, the growth is 64.3%.

`CN1CCN(CCCOc2ccc3nc(Nc4ccc(C(F)(F)F)c(Cl)c4)ccc3c2)CC1`: the growth was 55.5%.

Turning to `COc1ccc(S(=O)(=O)NCCNc2nccc(-c3c(-c4ccccc4)nc4sccn34)n2)cc1`, the growth was 23%.

Take `O=c1[nH]c(-c2cn(-c3ccc(Cl)cc3)nn2)nc2ccccc12`: the growth is 38.9%.

As for `COc1ccc(S(=O)(=O)Nc2cc(/C=C\c3cc(OC)c(OC)c(OC)c3)cc(OC)c2OC)cc1OC`, the growth was 17.1%.

In the case of `COc1ccc(-c2nc3sccn3c2-c2ccnc(NCCNS(=O)(=O)c3ccc(C(F)(F)F)cc3)n2)cc1`, the growth is 29.6%.

As for `CCN(CC)CCSc1c2ccc(Cl)cc2nc2ccc(OC)cc12`, the growth is 86.5%.

Consider `COc1ncc(-c2ccc3ncnc(Nc4cccc(Cl)c4)c3c2)cc1NS(=O)(=O)CCN1CCOCC1`, for which the growth was -25.9% (active).

Turning to `O=c1[nH]c(CN2CCN(c3ccccc3F)CC2)nc2sc3c(c12)CCC3`, the growth was 96.5%.

On to `O=C(Nc1cccc(Cl)c1)c1cc([N+](=O)[O-])ccc1O`, for which the growth was 59.8%.

With `Cc1cc(N/C=c2\sc3ncnn3c2=O)no1`, the growth was 105%.

In the case of `c1ccc2c(c1)Oc1ccccc1C2C1c2ccccc2Oc2ccccc21`, the growth is 105%.

Regarding `CC(C)CCN(CCCNc1c2c(nc3ccccc13)CCCC2)CCC(C)C`, the growth was 94.3%.

Turning to `COc1cc(/C=C/C(=O)c2ccccc2O)ccc1OCCCOc1cc2c(cc1OC)C(=O)N1CCC[C@H]1C=N2`, the growth is 33.1%.

Take `O=C1NC(Cc2c[nH]c3ccccc23)C(=O)N1Cc1ccc(Cl)cc1` (stereo not drawn): the growth is 101%.

On to `COc1ccc(C2CC(c3cccs3)=NN2c2ccc(S(=O)(=O)NC(=O)NCc3cccc(OC)c3)cc2)cc1` (stereo not drawn), for which the growth was 82.6%.

Turning to `CCOC(=O)C1=C(CSC(=S)N(C2CCCCC2)C2CCCCC2)N(C)C(=O)NC1c1ccccc1` (stereo not drawn), the growth is 71.4%.

Consider `COc1cccc2nc(Nc3ccc(NC(=O)c4ccc5ncccc5c4)cc3)ccc12`, for which the growth was 86.4%.

`Cc1cc(NC(=O)COC(=O)c2sc3cc(F)ccc3c2Cl)no1`: the growth is 111%.

As to `CC/C=C\C[C@H](O)C/C=C1/C(=O)C(Cl)=C[C@@H]1C/C=C\CCCC(=O)O`, the growth is 99.7%.

Take `O=Nc1c(-c2c(O)[nH]c3ccc([N+](=O)[O-])cc23)[nH]c2ccc(O)cc12`: the growth is -9.52% (active).

Turning to `O=C(Nc1ccc(F)cc1)c1cc([N+](=O)[O-])ccc1O`, the growth was 84%.

For `Cc1ccc(S(=O)(=O)OCC(=O)Nc2ccc(C(=O)O)c(O)c2)cc1`, the growth was 127%.

Take `Cc1cc(C)c(NC(=O)c2sc3nc4c(cc3c2N)CN(Cc2ccccc2)CC4)c(C)c1`: the growth is 23.9%.

For the molecule `COc1ccc(-c2nnc(COc3ccc(NS(=O)(=O)c4ccc(OC)cc4)cc3F)o2)cc1`, the growth is 83.9%.

For `Cc1ccc2nc(-c3c(CCCO)noc3N)[nH]c(=O)c2c1`, the growth was 106%.

For `O=[N+]([O-])c1ccc(S(=O)(=O)N2CCN(c3ccnc4cc(Cl)ccc34)CC2)c([N+](=O)[O-])c1`, the growth is 105%.

`CCN(Cc1ccc(CN(CC)C(=O)C(Cl)(Cl)Cl)cc1)C(=O)C(Cl)(Cl)Cl`: the growth was 91.2%.

With `COc1ccc(Cn2cc(COc3cc(/C=C/C(=O)c4cc(OC)c(OC)c(OC)c4)ccc3OC)nn2)cc1`, the growth was 72%.

Turning to `N#CC1=C(N)n2nc(-c3ccncc3)nc2NC1c1cccc2ccccc12` (stereo not drawn), the growth was 98.2%.

Consider `COc1ccc(/C=C/C(=O)c2ccc(B(O)O)cc2)cc1O`, for which the growth is 82.7%.

On to `Nc1nc(-c2ccccc2)cs1`, for which the growth was 99.4%.

Consider `NS(=O)(=O)c1ccc(NCC(=O)Nc2ccc(-c3nc4ccccc4s3)cc2)cc1`, for which the growth was 106%.

Consider `COc1cc(Br)c(OC)cc1Br`, for which the growth was 101%.

`COc1cc(NS(C)(=O)=O)ccc1Nc1c2ccc([N+](=O)[O-])cc2nc2c(C)cccc12`: the growth is 11.2%.

`O=C(Nc1ccc(I)cc1)c1cccc([N+](=O)[O-])c1O`: the growth was -2.55% (active).

The values above are taken from PubChem BioAssay (NCI).
